# Most compounds without a hit are left out; they make up all but 21% or so of the library.
# Pf growth 96h – inhibits malaria parasite growth, 96 h; P. falciparum luciferase reporter growth, 96 h; Potency, µM (doses to about 28.7 µM), for the others: top-dose activity change, negative = inhibition, actives largely listed as inhibitors; 320,000 compounds, 6.9% hits; AID 504834; also: potency is read from the fitted curve at half-maximal effect; % is scaled to controls: 0 for no effect and ±100 for the full control effect
#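 Parasite growth measured via integrated firefly luciferase reporter in P. falciparum. Infected erythrocytes at 2% hematocrit, 0.05% parasitemia final were treated 96 hours at 37 C under 5% CO2, and luminescence was read.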
# NS1 function inh – influenza NS1 inhibition; AID 2326; Potency, µM (highest dose often 46.1 µM), for the others: at the top dose activity, positive = more growth; 270,000 compounds, 0.4% hits; calls by dose curve; also: potency is read from the fitted curve at half-maximal effect; actives are rising curves; nearly all actives have a fitted effect of over 50% in size
#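 Recovery from NS1-induced slow growth read by OD600 in budding yeast switched to galactose assay medium (pH 6.0, -URA) at 1:100 dilution. Compound 23 nl per well; the matching strain lacking NS1 serves as control.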
# SARS PLP yeast – blocks SARS-CoV papain-like protease in a yeast assay. S. cerevisiae expressing SARS-CoV PLpro, growth rescue. Potency, µM (highest dose often 32.9 µM), for inactives: at the highest dose activity, positive = growth rescue, usual class: activators. 330,000 compounds, 0.19% hits; calls by dose curve; also: potency is read from the fitted curve at half-maximal effect; 0% is about no effect; nearly all actives have a fitted effect of over 55% in size
# CHX counter – counter-screen for Shiga toxin inhibitors: cycloheximide protein synthesis inhibition | cell reporter, cycloheximide protein synthesis inhibition counterscreen | max response, % | 300,000 compounds, 12% hits | AID 2314; in the data active = max response mostly above about 13%, no sharp cut-off; inactive = mostly below about 14%; also: read at 38.3 µM for the half of the compounds with a filed dose; 0% is about no effect
# Shiga inhibitor – blocks Shiga toxin action in Vero cells; AID 2315; 290,000 compounds, 9.2% hits; Vero cells, Shiga toxin protein synthesis inhibition reporter; inhibition, % at 38.7 µM; in the data active = inhibition mostly above about 28%, no sharp cut-off; inactive = mostly below about 43%; also: 0% is about no effect
# Pf growth 48h – P. falciparum growth inhibition at 48 hours (one generation) | P. falciparum luciferase growth in erythrocytes, 48 h | Potency, µM (highest dose often 28.7 µM), for the others: top-dose activity change, negative = inhibition, hits mostly inhibitors | 310,000 compounds, 5.9% hits; also: potency is read from the fitted curve at half-maximal effect; % is scaled to controls: 0 for no effect and ±100 for the full control effect
#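 A one-generation exposure of luciferase-tagged malaria parasites in RPMI 1640/Albumax erythrocyte culture, 37 C and 5% CO2. Inhibition is inferred from decreased luminescence after adding detection reagent.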
# The depositor's hits bear a star; i = inactive; ? = inconclusive; . = no result shown. Unless noted, calls follow the shape of the dose curve; as a rule, active = well fitted inhibition curve with a large enough effect; inconclusive = small, poorly fitted or top-dose-only effect, or another doubt; inactive = no such curve, though single readings can be large or run the other way.
SMILES,Pf growth 96h,NS1 function inh,SARS PLP yeast,CHX counter,Shiga inhibitor,Pf growth 48h
Cc1cccnc1NC(=O)Nc1ccc(Cl)cc1,20%,-29%,-3%,25*,.,128%
C[C@H]1CN([C@@H](C)CO)C(=O)c2cccc(NC(=O)c3ccc(-c4nccs4)cc3)c2O[C@@H]1CN(C)C(=O)NC1CCCCC1,.,.,4%,.,.,.
O=C(Nc1ccncc1)c1cc2ccccc2cc1O,8.3µM*,.,-23%,.,.,?
COc1ccccc1NC(=O)C1CCCN(c2cnccn2)C1 (stereo not given),42%,10%,15%,-1,36,5%
COc1cccc(C(=O)O[C@H]2[C@H](C)NS(=O)(=O)[C@H]3C[C@@H]4C=C[C@]23O4)c1,30%,.,3%,.,.,8%
OC(COc1ccccc1)Cn1c2ccccc2c2ccccc21 (stereo not given),196%,-6%,-70%,10,1,?
Cc1ccccc1Cn1c(=O)n(CCC(=O)NCc2ccc3c(c2)OCO3)c(=O)c2ccccc21,4.7µM*,0%,-5%,-2,-9,.
O=C(CSc1nnc(CNC(=O)c2ccco2)o1)c1ccccc1,4.1µM*,-8%,-4%,-3,31,.
CCn1nnc(NC(=O)C(c2ccccc2)c2ccccc2)n1,?,-1%,-1%,10,16,2%
COc1ccc(OCCN2C(=O)c3ccccc3C2=O)c([N+](=O)[O-])c1,48%,-4%,0%,96*,62*,23%
Cc1nn(CC(=O)N2CCN(c3ccccc3)CC2)c(=O)c2cccn12,49%,-12%,-3%,0,-4,1%
CCn1c(COc2ccccc2C)nnc1SCC(=O)N1CCCCC1,7.4µM*,4%,2%,-1,-19,?
CCn1c(SCC(=O)Nc2ccccc2)nnc1-c1cccs1,61%,3%,0%,-2,1,-19%
CC(=O)COc1ccc2c3c(c(=O)oc2c1C)CCCCC3,?,-2%,-2%,19*,64*,109%
Cc1ccc2cc(C)c3nnc(SCC(=O)Nc4nc5c(s4)CCCC5)n3c2c1,-19%,17%,2%,-4,-11,29%
NC(=O)c1cccc([N+](=O)[O-])c1,52%,.,3%,.,.,34%
Cc1cc(C)nc(SCC(=O)Nc2ccc3c(c2)OCO3)n1,?,3%,6%,8,8,19%
O=C(Nc1cccc(OCC(=O)N2CCOCC2)c1)c1cccc(Cl)c1,9%,-8%,-2%,-1,-4,61%
Cc1ccc(C(=O)N(c2ccccn2)C(C)c2ccco2)cc1C (stereo not given),?,-3%,2%,18*,0,.
COc1ccccc1S(=O)(=O)Cc1ccc(C(=O)N2CCN(c3ccc(C)cc3)C(C)C2)o1 (stereo not given),?,-26%,0%,-2,-5,12µM*
COc1cc(C(C)=O)ccc1O,0%,.,-3%,.,.,3%
CN1CCN(S(=O)(=O)c2cccc(C(=O)Nc3cc(Cl)ccc3N3CCOCC3)c2)CC1,?,.,0%,.,.,?
COC(=O)C1=C(C)N(Cc2ccccc2)C(=NCCc2cccnc2)N[C@H]1c1ccc(Br)cc1,41%,-23%,0%,-9,-12,7.4µM*
CCCC1CC(C)(/C(C)=N\NC(N)=S)OC1=O (stereo not given),?,-2%,3%,-4,-2,57%
O=C(OCC(=O)N1CCOCC1)c1ccc(Br)cc1,54%,-4%,0%,20*,60,40%
SMILES,Pf growth 96h,NS1 function inh,SARS PLP yeast,CHX counter,Shiga inhibitor,Pf growth 48h
Cc1ccc(S(=O)(=O)N2CCOCC2)cc1C(=O)Nc1ccc(-c2cn3ccsc3n2)cc1,-11%,?,0%,20*,18,9.3µM*
Cc1ccc(C(=O)OCc2nnc(-c3ccccc3)o2)o1,.,-77%,-16%,25*,34,10%
Cc1nc2ccccc2cc1C[N+]12CN3CN(CN(C3)C1)C2,.,-6%,.,.,.,.
CCOc1ccccc1/C=C/c1nc2ccccc2[nH]c1=O,5%,-12%,7%,13*,17,13%
NS(=O)(=O)c1ccc(NCc2nc3ccccc3[nH]2)cc1,.,-3%,.,.,.,.
O=C(Nc1ccccc1-c1ccccc1)C(c1ccccc1)c1ccccc1,1.7µM*,5%,5%,1,-5,?
O=C(NN1CCOCC1)c1ccccc1Br,?,4%,0%,-2,5,29%
CCCOc1ccc(CSc2ncn[nH]2)cc1,?,-11%,-4%,30*,68*,61%
CCCCCCCn1ccc(=N)cc1,.,-10%,-3%,-2,-11,0.93µM*
Cc1ccc(NC(=O)c2nn(C34CC5CC(CC(C5)C3)C4)cc2[N+](=O)[O-])cc1,1.5µM*,21%,-2%,18,62,?
CCCC(C)C(=O)Nc1nc(C)c(-c2csc(Nc3ccccc3OC)n2)s1 (stereo not given),9.3µM*,11%,1%,-7,15,?
COc1cccc(C(=O)Nc2ccc(NC(=O)C3CCCCC3C(=O)O)cc2)c1 (stereo not given),-20%,6%,26%,39*,21,-4%
CCc1nnc(NC(=O)CCC(=O)N2CCN(c3cccc(Cl)c3)CC2)s1,-27%,-1%,-5%,-5,-11,-2%
Cc1ccc(C)c(C(=O)COC(=O)CCN2C(=O)C3C4CCC(C4)C3C2=O)c1 (stereo not given),-2%,-50%,-8%,17,-4,8%
OCCN1CCN(C(=S)Nc2ccc(Oc3ccccc3)cc2)CC1,?,0%,3%,1,-25,-4%
Cc1ccc(C)c(-c2csc(-c3c(N)c(C(=O)c4ccc5c(c4)OCO5)n4ccccc34)n2)c1,.,.,.,13,17,.
COC(=O)c1ccc(NC(=O)Nc2cccc(F)c2)cc1,11%,-35%,-1%,54*,86*,335%
Cc1nn(CC(N)=O)c(=O)c2ccccc12,2.1µM*,-5%,-4%,-2,-14,?
CC(=O)N(c1ccc(Cl)cc1)c1nc(C)cc(C)c1C#N,7.4µM*,1%,1%,1,-4,-3%
O=C(O)CSc1nc2ccccc2nc1Cc1ccccc1F,-29%,-5%,0%,5,15,.
Cc1ccc(S(=O)(=O)N(CC(=O)N2CCC(C)CC2)c2ccccc2)cc1,29%,7%,-1%,3,41,12µM*
Cc1ccc(S(=O)(=O)N2CCN(C(=O)COC(=O)CCCOc3ccccc3)CC2)c(C)c1,?,.,-2%,.,.,?
